Among the data in PubChem BioAssay (NCATS) are Potency values, retold here.

Where “and” joins values, the source holds several entries; their conditions need not be identical. Equal values may be shown once. Results filed as inconclusive are left out. Calls of active or inactive are those of the source. Calls follow the shape of the dose curve; as a rule, active = well fitted cell-killing curve with a large enough effect; inconclusive = small, poorly fitted or top-dose-only effect; inactive = flat fitted curve, though single readings scatter.

A short description of the assay: Cellular viability qHTS for adrenocortical cancer (ACC) cell line NCI-H295R (AID 1963990). Also: nearly all actives have a fitted effect of over 60% in size. To be noted: CellTiter-Glo ATP luminescence, 48 h; series mostly up to 46.1 µM. The method in brief: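 CellTiter-Glo ATP luminescence, read 48 h after compound addition, measured viability of NCI-H295R adrenocortical cells grown serum-free with ITS. Final concentrations spanned up to 46 uM. Data normalized to DMSO and doxorubicin, fitted for IC50 and maximal response.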
Regarding `Cc1ccc2nc(NCCN)c3ncc(C)n3c2c1`, the Potency is 8.91 µM (active). With `Cn1c(Nc2ccc(C(F)(F)F)cc2)nc2cc(Oc3ccnc(-c4ncc(C(F)(F)F)[nH]4)c3)ccc21` the entry was “inactive”; with `c1nc2nc(Nc3ccc(N4CCOCC4)cc3)nc(NC3CCCCC3)c2[nH]1`, 2.82 µM (active). Take `COc1cc2c(N3CCN(C(=O)Nc4ccc(OC(C)C)cc4)CC3)ncnc2cc1OCCCN1CCCCC1`: the Potency result was “inactive”.

For the molecule `C1CCC(C(CC2CCCCN2)C2CCCCC2)CC1` (stereo not given), the Potency is 7.08 µM (active). Turning to `O=C(Nc1nnc(-c2ccco2)o1)c1cc(-c2ccccc2)nc2ccccc12`, the Potency is 10 µM (active). With `COc1ccc(-c2cc3c(C)nc(N)nc3n(C3CCC(OCCO)CC3)c2=O)cn1` (stereo not given), the Potency was 0.501 µM (active). For `Nc1nc(Nc2ccc(S(N)(=O)=O)cc2)nn1C(=O)c1c(F)cccc1F`, the Potency was 15.8 µM (active). The value for `CNC(=O)c1c(F)cccc1Nc1nc(Nc2cc3c(cc2OC)CCN3C(=O)CN(C)C)nc2[nH]ccc12` was 1.12 µM (active); that for `CN(C)c1ccc2cc(C(=O)N[C@@H](CCCN=C(N)CCl)C(=O)NCc3ccccc3)ccc2c1` was “inactive”.

For `CC[C@@]1(O)C[C@H](O[C@H]2C[C@H](N(C)C)[C@H](O[C@H]3C[C@H](O)[C@H](O[C@H]4CCC(=O)[C@H](C)O4)[C@H](C)O3)[C@H](C)O2)c2c(cc3c(c2O)C(=O)c2c(O)cccc2C3=O)[C@@H]1C(=O)OC`, the Potency is 22.4 µM (active). With `O=C(Nc1cccnc1)N1CCC(Cc2cccc(Oc3ccc(C(F)(F)F)cn3)c2)CC1` the figure was 17.8 µM (active); with `CC(C)C[C@H](NC(=O)CNC(=O)c1cc(Cl)ccc1Cl)B(O)O`, 0.398 µM (active); with `Cc1nc(N)sc1-c1ccnc(Nc2ccc(N3CCOCC3)cc2)n1`, “inactive”. With `CNCCCC12CCC(c3ccccc31)c1ccccc12` the figure was 23.1 µM (active) and 25.1 µM (active).
